ADAM10 inh: human ADAM10 inhibitors, primary screen, biochemical, QFRET, HTS | 370,000 compounds, 0.62% hits | recombinant ADAM10, EDANS/DABCYL FRET peptide cleavage, 3 h | inhibition, % at 7 µM | AID 720582, 2013 | Disintegrin and metalloproteinase domain-containing protein 10 (Homo sapiens), O14672;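 active means inhibition above a per-campaign cutoff equal to the mean of compounds falling between control-based bounds plus 3 SD, cut at about 20% in these data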;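 further: 0% = DMSO wells while the 100% control is not disclosed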
Target sequence (O14672 214-748 limits assumed): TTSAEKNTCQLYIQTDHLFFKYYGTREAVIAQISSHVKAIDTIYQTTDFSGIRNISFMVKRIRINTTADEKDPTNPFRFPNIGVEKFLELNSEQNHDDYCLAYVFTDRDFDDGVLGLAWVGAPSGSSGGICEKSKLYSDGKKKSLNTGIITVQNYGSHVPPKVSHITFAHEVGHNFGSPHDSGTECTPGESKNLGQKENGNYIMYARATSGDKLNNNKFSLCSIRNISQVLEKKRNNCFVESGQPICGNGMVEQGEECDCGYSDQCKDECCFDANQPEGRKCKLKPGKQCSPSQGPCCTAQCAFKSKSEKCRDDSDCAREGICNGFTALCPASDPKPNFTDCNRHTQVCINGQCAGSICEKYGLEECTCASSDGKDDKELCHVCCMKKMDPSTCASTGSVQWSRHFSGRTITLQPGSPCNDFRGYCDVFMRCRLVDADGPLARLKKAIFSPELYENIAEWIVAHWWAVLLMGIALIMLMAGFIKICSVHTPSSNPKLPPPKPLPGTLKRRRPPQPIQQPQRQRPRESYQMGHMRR
PLCb3 inh: human PLC-beta3 inhibitors, primary screen, biochemical, fluorescence. 1-phosphatidylinositol 4,5-bisphosphate phosphodiesterase beta-3 (Homo sapiens), Q01970. inhibition, % at 12.2 µM. AID 720704, 2013. 370,000 compounds, 0.18% hits. Purified PLC-beta3, fluorogenic substrate; in the data active means inhibition above about 11%;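 further: 0% = median of compound wells on plate and 100% = full blocker control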
ADAM17 inh: ADAM17 inhibitors, primary screen, biochemical, QFRET. inhibition, % at 6.95 µM. 370,000 compounds, 0.83% hits. recombinant ADAM17, EDANS/DABCYL FRET peptide cleavage. Disintegrin and metalloproteinase domain-containing protein 17 (Homo sapiens), P78536. AID 720648, 2013;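 active means inhibition above the mean of compounds lying between control limits plus 3 SD, set per campaign, cut at about 8.5% in these data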;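 further: 0% = DMSO-only wells as the low control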
PLC-gamma1 inh: PLC-gamma1 enzyme inhibitors, primary screen, biochemical, fluorescence, purified enzyme | 1-phosphatidylinositol 4,5-bisphosphate phosphodiesterase gamma-1 (Homo sapiens), P19174 | fluorogenic substrate | inhibition, % at 12.2 µM | 370,000 compounds, 0.84% hits; in the data active means inhibition above about 9.5%
KLK7 zymogen act: proKLK7 zymogen activators, primary screen, biochemical, fluorescence intensity; Kallikrein-7 (Homo sapiens), P49862; purified proKLK7, EDANS-DABCYL substrate fluorescence; 100% is mature enzyme control, 0% vehicle; activation, % at 7 µM; 370,000 compounds, 0.9% hits; AID 652039, 2013;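 active means activation above the mean of all tested compounds plus 3 SD, computed per campaign excluding outliers beyond control limits, cut at about 13% in these data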
ADAM10 ctr: ADAM10 inhibitors, counter-screen for ADAM17 exosite inhibitor project, biochemical, FRET, human ADAM10 | shares compounds with ADAM17 inh | recombinant ADAM10, EDANS/DABCYL FRET peptide cleavage, 3 h | inhibition, % at 6.95 µM | 2,900 compounds, 47% hits | AID 743256, 2014;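 active means mean inhibition over the triplicate runs exceeds the activity threshold set in the earlier primary screen, cut at about 20% in these data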;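 further: 0% = DMSO wells and 100% = marimastat wells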
ADAM17 confirm: ADAM17 inhibitors, hit retest, confirmation, biochemical, QFRET peptide cleavage. AID 743257, 2014. recombinant ADAM17, EDANS/DABCYL QFRET peptide cleavage. 2,900 compounds, 65% hits. inhibition, % at 6.95 µM. shares compounds with ADAM17 inh;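 active means mean inhibition across replicates above the hit cutoff set in the primary screen, cut at about 8.5% in these data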;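 further: 0% = DMSO wells and 100% = marimastat wells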
* hit, by the source's call; / = not tested or not shown. This is a sample that favours compounds with a hit; in the whole collection about 2.9% have one here.

SMILES | ADAM10 inh | PLCb3 inh | ADAM17 inh | PLC-gamma1 inh | KLK7 zymogen act | ADAM10 ctr | ADAM17 confirm
N#CC1(C#N)C(C(N)=O)C1c1ccccc1 (stereo unspecified) | -8.7 | -8.0 | -1.5 | -7.5 | 0.4 | / | /
CCN(CC(O)Cn1c2ccccc2c2ccccc21)S(=O)(=O)c1ccc(C)cc1 (stereo unspecified) | 17.5 | -16.4 | 11.0* | -4.0 | -0.2 | 27.6* | 14.1*
Cc1ccc(O)c(Cc2cc(C)cc(Cc3cc(C)ccc3O)c2O)c1 | 10.7 | 1.1 | 9.4* | 1.0 | 0.5 | 29.9* | 13.7*
Cc1n[nH]c(C)c1CCc1nc2c3ccccc3nc(SCC(=O)Nc3ccccc3F)n2n1 | -4.5 | -3.4 | -1.0 | 5.2 | 0.5 | / | /
CC(=O)O[C@H]1C=C[C@@H](C#Cc2ccc(C(C)(C)C)cc2)O[C@@H]1COC(=O)Nc1ccccc1 | 0.2 | -5.2 | 0.1 | -6.5 | 0.5 | / | /
COc1cc(/C=C2\SC(=S)N(NC(=O)c3ccccc3OC)C2=O)ccc1O | 18.6 | -18.9 | 10.5* | -10.4 | -0.6 | 23.1* | 10.8*
COC(=O)c1cc(C)sc1NC(=O)C1CC=CCC1C(=O)O (stereo unspecified) | -1.0 | 2.8 | -2.7 | -0.8 | -0.6 | / | /
CCOC(=O)CC(=O)CSCC(=O)Nc1ccc(C)cc1 | 0.8 | -9.2 | 9.1* | -0.3 | -1.1 | 6.2 | 7.2
O=C1N[C@H](Cc2ccccc2)COC(=O)[C@H](Cc2ccc(F)cc2)CC/C=C/C[C@H]1CC(=O)N(CCO)Cc1ccccc1 | 6.6 | -4.3 | 8.7* | -1.8 | 0.6 | 20.6* | 11.0*
O=C(NCC1COc2ccccc2O1)c1ccc(NC(=O)c2cccc(F)c2F)cc1 (stereo unspecified) | -7.6 | 2.4 | -0.7 | -1.9 | 0.1 | / | /
O=S(=O)(Nc1nc2ccccc2nc1OCC(F)(F)F)c1cccs1 | -12.6 | -15.3 | -10.2 | -8.5 | 0.6 | / | /
O=P(Cc1cccc[n+]1[O-])(c1ccccc1)c1ccccc1 | -10.1 | 3.3 | -2.5 | 0.9 | -0.1 | / | /
Cc1cc2oc(=O)c3c(c2cc1OC(=O)c1ccco1)CCCC3 | -7.1 | -2.7 | -4.0 | -9.1 | 0.9 | / | /
Cc1ccc(NC(=O)CN(C)CC(=O)Nc2ccc(F)c(Cl)c2)cc1 | -0.4 | 1.7 | 1.4 | 0.7 | -0.4 | / | /
Cc1ccc(CNC(=O)c2ccc(N3CCC4(CC3)CC(c3cccc(Br)c3)=NO4)c(N)c2)cc1 | -22.4 | -10.3 | -9.5 | -5.3 | -1.3 | / | /
CC(=O)c1cccc(NC(=O)C2CCCC2)c1 | -1.1 | 3.7 | 9.5* | 9.3 | 0.4 | -7.2 | -2.5
N#CC1=C2SCN(Cc3ccco3)CN2C(=O)CC1c1ccc(Cl)cc1 (stereo unspecified) | -2.9 | -15.7 | 0.2 | -13.5 | 0.0 | / | /
C[C@@H](c1ccccc1)N1C[C@H](COCc2ccccc2)Oc2cc(N3CC[C@@H](O)C3)ccc2S1(=O)=O | 11.9 | 3.7 | 10.4* | 6.1 | 0.3 | 16.4 | 6.5
CC1CN(C(=O)COc2ncnc3ccccc23)CC(C)O1 (stereo unspecified) | -4.5 | 7.3 | 9.7* | 3.6 | -0.1 | -6.5 | 1.0
CCN(C[C@H]1N[C@@](C)(C(=O)OC)[C@H]2C(=O)N(Cc3ccccc3)C(=O)[C@@H]12)S(=O)(=O)c1ccc(C(C)(C)C)cc1 | 15.4 | 5.8 | 9.4* | 4.6 | 0.4 | 20.8* | 13.4*
COc1ccc(C)cc1NC(=O)CSc1nnc(COc2ccc(Cl)cc2)n1Cc1ccco1 | 19.6 | -2.0 | 10.7* | 0.0 | 0.5 | 31.8* | 17.8*
Brc1ccc(-c2cn3nc4c(nc3n2)CCCC4)cc1 | -119.2 | -252.1 | -37.1 | -177.7 | -2.3 | / | /
COc1ccc(Cc2nnc(N/N=C/c3ccc(Br)cc3)[nH]c2=O)cc1OC | -4.6 | -6.8 | -4.0 | 0.9 | 0.2 | / | /

Source: PubChem BioAssay (The Scripps Research Institute Molecular Screening Center)
